Assay results published in PubChem BioAssay (NCI).
Values joined by “and” are separate entries in the source; they are usually repeats but may differ in a detail not shown here. Equal values may be shown once. This is part of a sample that, as a whole, favours compounds with a hit. Of some 79,000 tested, about 15% had one in any assay. Active and inactive are the calls of the source. No stated cut-off is given here; in the data, active means growth inhibition above about 70%; inactive means the rest.

How the values were obtained:
[1] = NCI Yeast Anticancer Drug Screen. Data for the mlh1 strain (AID 171);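 further: 0% = growth of vehicle-treated control cultures of the same strain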; settings: S. cerevisiae mlh1 strain growth inhibition, hits give high values
In short: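 Inhibition values reflect reduced yeast growth in the presence of compound, referenced to vehicle controls, using a strain chosen for its alteration in DNA repair or cell cycle control.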

[2] = NCI Yeast Anticancer Drug Screen. Data for the sgs1 strain (AID 173);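 further: 0% = growth of vehicle-only control cultures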; settings: S. cerevisiae sgs1 mutant, hits give high values
In short: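 Vehicle-treated cultures served as reference for growth inhibition of a yeast strain altered in DNA damage repair or cell cycle control after compound exposure.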

[3] = NCI Yeast Anticancer Drug Screen. Data for the mlh1 rad18 strain (AID 175); settings: S. cerevisiae mlh1 rad18 strain growth inhibition, hits give high values
In short: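 Inhibition values reflect reduced growth of mutant yeast versus vehicle-treated controls following compound exposure; the mutations affect DNA damage repair.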

[4] = NCI Yeast Anticancer Drug Screen. Data for the rad18 strain (AID 177); settings: S. cerevisiae rad18 mutant growth inhibition, hits give high values
In short: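 Steps: expose repair-mutant yeast to compound; measure growth; express as inhibition relative to vehicle control.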

[5] = NCI Yeast Anticancer Drug Screen. Data for the rad52 strain (AID 147);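 further: 0% = growth of vehicle-treated control cultures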; settings: S. cerevisiae rad52 mutant growth inhibition, hits give high values
In short: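 Inhibition of yeast growth, referenced to vehicle controls, was the measured output for a strain with defective DNA damage repair.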

[6] = NCI Yeast Anticancer Drug Screen. Data for the wt1 strain (AID 149);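 further: 0% = growth of vehicle-treated wt1 cultures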; settings: S. cerevisiae wt1 strain (SPY 50644) growth inhibition, hits give high values
In short: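 Using yeast strain wt1, compound-induced growth inhibition was determined against vehicle-treated cultures.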

[7] = NCI Yeast Anticancer Drug Screen. Data for the rad50EPP+ strain (AID 151);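 further: 0% = growth of vehicle-treated control cultures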; settings: S. cerevisiae rad50 mutant strain, hits give high values
In short: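 Genetically defined yeast (rad50EPP+, DNA damage repair alteration) is grown with compound, and inhibition of growth is expressed relative to vehicle-treated controls.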

[8] = NCI Yeast Anticancer Drug Screen. Data for the rad50 strain (AID 155);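 further: 0% = growth of vehicle-only cultures of the same strain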; settings: S. cerevisiae rad50 strain growth inhibition, hits give high values
In short: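 Relative growth inhibition (compound vs vehicle) was measured in yeast with a defined repair-gene alteration.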

[9] = NCI Yeast Anticancer Drug Screen. Data for the mec2-1 strain (AID 157); settings: S. cerevisiae mec2-1 strain, hits give high values
In short: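 Each compound was tested on mec2-1 yeast, a strain altered in DNA damage repair or cell cycle control. Growth inhibition is reported relative to vehicle.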

[10] = NCI Yeast Anticancer Drug Screen. Data for the rad14 strain (AID 159);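 further: 0% = growth of vehicle-treated control cultures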; settings: S. cerevisiae rad14 strain growth inhibition, hits give high values
In short: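 Screen for anticancer potential: a yeast strain altered in DNA damage repair is grown with compound, and reduced growth is quantified against vehicle controls.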

[11] = NCI Yeast Anticancer Drug Screen. Data for the sgs1 mgt1 strain (AID 161);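 further: 0% = growth of cultures given vehicle only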; settings: S. cerevisiae sgs1 mgt1 strain, hits give high values
In short: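 Inhibition of yeast growth, normalised to vehicle-treated controls, is reported for a strain bearing genetic alterations in DNA damage repair.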

[12] = NCI Yeast Anticancer Drug Screen. Data for the CLN2oe strain (AID 163);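 further: 0% = growth of vehicle-only control cultures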; settings: S. cerevisiae CLN2oe strain, hits give high values
In short: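 First, the altered yeast strain was treated with each compound; second, its growth was measured; finally, inhibition was derived by comparison with vehicle controls.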

[13] = NCI Yeast Anticancer Drug Screen. Data for the cln2 rad14 strain (AID 165);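 further: 0% = growth equal to vehicle treated cultures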; settings: S. cerevisiae cln2 rad14 strain, hits give high values
In short: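 Test compounds were added to cln2 rad14 yeast cultures; inhibition of growth was then determined by comparison with vehicle treatment.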

[14] = NCI Yeast Anticancer Drug Screen. Data for the bub3 strain (AID 167); settings: S. cerevisiae bub3 mutant strain, hits give high values
In short: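 Screening used yeast with an engineered genetic alteration affecting cell cycle control. Compound-exposed cultures were compared with vehicle cultures, and reduced growth was taken as inhibition.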

[15] = NCI Yeast Anticancer Drug Screen. Data for the wt2 strain (AID 169);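 further: 0% = growth of vehicle-treated yeast cultures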; settings: S. cerevisiae wt2 strain growth inhibition, hits give high values
In short: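 The panel's yeast strains carry defined changes in DNA repair or cell cycle genes. Each strain is grown with compound, and growth loss is scored relative to vehicle.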

[16] = at 5.0 µM (retest, dose inferred, filed as 0.5)
[17] = at 50.0 µM (retest, dose inferred, filed as 5.0)

Measured: growth inhibition

N#CSC1CCCCNC1=O (centres undefined)
active: [1]; at 100.0 µM 98% | [2]; at 33.0 µM 89% | [2]; at 100.0 µM 99% | [3]; at 50.0 µM 95.9% | [4]; at 11.0 µM 82% | [4]; at 33.0 µM 94% | [4]; at 100.0 µM 98%
inactive: [1]; at 1.2 µM 7% | [1]; at 3.7 µM -4% | [1]; at 11.0 µM 26% | [1]; at 33.0 µM 56% | [2]; at 1.2 µM 1% | [2]; at 3.7 µM 5% | [2]; at 11.0 µM 57% | [3]; [16] -126% | [3]; [17] 58% | [4]; at 1.2 µM 12% | [4]; at 3.7 µM 33%

OB(O)c1ccccc1C#Cc1ccccc1B(O)O
active: [5]; at 100.0 µM 95% | [7]; at 100.0 µM 85% | [8]; at 33.0 µM 84% | [8]; [17] 79% | [8]; at 100.0 µM 96% | [9]; at 100.0 µM 87% | [10]; at 100.0 µM 97% | [12]; at 100.0 µM 86% | [13]; at 50.0 µM 70.3% | [14]; at 100.0 µM 79% | [15]; at 100.0 µM 93% | [1]; at 100.0 µM 94% | [2]; at 100.0 µM 91% | [3]; [17] 79% | [4]; at 100.0 µM 95%
inactive: [5]; at 1.2 µM 2% | [5]; at 3.7 µM 7% | [5]; at 11.0 µM 24% | [5]; at 33.0 µM 59% | [6]; at 1.2 µM -2% | [6]; at 3.7 µM 0% | [6]; at 11.0 µM 6% | [6]; at 33.0 µM 18% | [6]; at 100.0 µM 59% | [7]; at 1.2 µM 0% | [7]; at 3.7 µM 6% | [7]; at 11.0 µM 36% | [7]; at 33.0 µM 69% | [8]; at 1.2 µM 7% | [8]; at 3.7 µM 17% | [8]; [16] 12% | [8]; at 11.0 µM 47% | [8]; at 50.0 µM 61.5% | [9]; at 1.2 µM -6% | [9]; at 3.7 µM 1% | [9]; [16] 5% | [9]; at 11.0 µM 13% | [9]; at 33.0 µM 43% | [9]; [17] 50% | [9]; at 50.0 µM 50% | [10]; at 1.2 µM -1% | [10]; at 3.7 µM 3% | [10]; at 11.0 µM 14% | [10]; at 33.0 µM 41% | [11]; [16] 4% | [11]; [17] 44% | [11]; at 50.0 µM 64.2% | [12]; at 1.2 µM -2% | [12]; at 3.7 µM 1% | [12]; at 11.0 µM 13% | [12]; at 33.0 µM 38% | [13]; [16] 9% | [13]; [17] 39% | [14]; at 1.2 µM -7% | [14]; at 3.7 µM -8% | [14]; [16] -1% | [14]; at 11.0 µM -8% | [14]; at 33.0 µM 8% | [14]; [17] 20% | [14]; at 50.0 µM 58% | [15]; at 1.2 µM -1% | [15]; at 3.7 µM -3% | [15]; at 11.0 µM 3% | [15]; at 33.0 µM 18% | [1]; at 1.2 µM 1% | [1]; at 3.7 µM 1% | [1]; at 11.0 µM 12% | [1]; at 33.0 µM 27% | [2]; at 1.2 µM -1% | [2]; at 3.7 µM 4% | [2]; at 11.0 µM 17% | [2]; at 33.0 µM 35% | [3]; [16] 20% | [3]; at 50.0 µM 68.2% | [4]; at 1.2 µM -4% | [4]; at 3.7 µM 0% | [4]; at 11.0 µM 8% | [4]; at 33.0 µM 40%

COc1ccc(/C(C#N)=C/c2ccc(OC)c(OC)c2)cc1
inactive: [5]; at 1.2 µM 10% | [5]; at 3.7 µM -6% | [5]; at 11.0 µM -1% | [5]; at 33.0 µM -13% | [5]; at 100.0 µM 21% | [6]; at 1.2 µM -37% | [6]; at 3.7 µM -21% | [6]; at 11.0 µM -22% | [6]; at 33.0 µM -23% | [6]; at 100.0 µM 0% | [7]; at 1.2 µM -17% | [7]; at 3.7 µM 0% | [7]; at 11.0 µM 8% | [7]; at 33.0 µM 60% | [7]; at 100.0 µM 54% | [8]; at 1.2 µM 2% | [8]; at 3.7 µM -4% | [8]; [16] 46% | [8]; at 11.0 µM -12% | [8]; at 33.0 µM 6% | [8]; at 50.0 µM 15.1% and 51.5% | [8]; at 100.0 µM 14% | [9]; at 1.2 µM -11% | [9]; at 3.7 µM -7% | [9]; [16] 56% | [9]; at 11.0 µM -21% | [9]; at 33.0 µM -10% | [9]; at 50.0 µM 43.8% and 38% | [9]; at 100.0 µM 18% | [10]; at 1.2 µM -17% | [10]; at 3.7 µM -29% | [10]; at 11.0 µM -27% | [10]; at 33.0 µM -13% | [10]; at 100.0 µM 32% | [11]; [16] -15% | [11]; [17] 57% | [11]; at 50.0 µM 46.8% | [12]; at 1.2 µM 13% | [12]; at 3.7 µM 9% | [12]; at 11.0 µM -2% | [12]; at 33.0 µM 0% | [12]; at 100.0 µM -5% | [13]; [16] 55% | [13]; [17] 60% | [13]; at 50.0 µM 7.8% | [14]; at 1.2 µM -5% | [14]; at 3.7 µM -3% | [14]; [16] 10% | [14]; at 11.0 µM 2% | [14]; at 33.0 µM 9% | [14]; at 50.0 µM 50.2% | [14]; at 100.0 µM 51% | [15]; at 1.2 µM -49% | [15]; at 3.7 µM -35% | [15]; at 11.0 µM -21% | [15]; at 33.0 µM -5% | [15]; at 100.0 µM 21% | [1]; at 1.2 µM -8% | [1]; at 3.7 µM 2% | [1]; at 11.0 µM 10% | [1]; at 33.0 µM 28% | [1]; at 100.0 µM 40% | [2]; at 1.2 µM -8% | [2]; at 3.7 µM -13% | [2]; at 11.0 µM -20% | [2]; at 33.0 µM 2% | [2]; at 100.0 µM 16% | [3]; [16] 30% | [3]; at 50.0 µM 26.1% and 58.4% | [4]; at 1.2 µM -13% | [4]; at 3.7 µM -17% | [4]; at 11.0 µM -13% | [4]; at 33.0 µM 0% | [4]; at 100.0 µM 13%
active: [8]; [17] 83% | [9]; [17] 92% | [14]; [17] 75% | [3]; [17] 81%
